Assay [1] in a line: Nuclear factor erythroid 2-related factor 2/antioxidant responsive element (Nrf2/ARE) small molecule agonists: qHTS cell viability counter screen in human keratinocytes (AID 1919968; active = well fitted curve in the direction sought with a large enough effect in the repeat runs; an effect the other way counts as inactive or inconclusive; note: nearly all actives have a fitted effect of over 55% in size). The method in brief: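 KeratinoSens cells (HaCaT keratinocytes stably carrying an ARE-luciferase reporter) were seeded at 1,500 cells/well and rested 5 h at 37 C/5% CO2. They were then exposed to compounds in DMSO for 23 h. Viability was read by CellTiter-Fluor fluorescence after 1 h.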

In assay [2] the target is Gonadotropin-releasing hormone receptor (Homo sapiens) (UniProt P30968). Description: Human gonadotropin-releasing hormone receptor (GnRHR) small molecule agonists, calcium flux assay in GnRHR-HEK293 cells (AID 1920063). Note: nearly all actives have a fitted effect of over 35% in size. The method in brief:
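HEK293 cells stably expressing human GnRHR were plated 18 h at 37 °C, loaded with calcium dye 1 h at 37 °C, then given compound in agonist mode; fluorescence (Ex/Em 480/540) read kinetically for 3 min at 1 s intervals.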
(In general: Calcium assays in cells follow changes in intracellular calcium, usually with a dye or a luminescent sensor.)

Assay [3] addresses KiSS-1 receptor (Homo sapiens) (UniProt Q969F8). Description: Human kisspeptin (KISS1R) small molecule agonists, calcium flux assay in KISS1R-HEK293 cells (AID 1920064; active = well fitted curve in the direction sought with a large enough effect in the repeat runs; an effect the other way counts as inactive or inconclusive). The method in brief: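 HEK293 cells stably expressing human KISS1R were plated 18 h at 37 °C, loaded with calcium dye for 1 h at 37 °C, then given compound by pin tool. Fluorescence (Ex/Em 480/540) was read kinetically for 3 min.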

The nature of assay [4]: G protein-coupled receptor (GPCR) small molecule agonists, calcium flux assay: HEK293 wild type cell line counter screen (AID 1920065). In outline: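 Cells were plated and cultured 18 h at 37 C/5% CO2, then loaded with calcium dye for 1 h at 37 C. Compounds in DMSO were pin-transferred in agonist mode, and fluorescence (Ex/Em 480/540) was read kinetically for 3 min at 1 s intervals.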

Assay [5] is described as follows: p53 small molecule agonists, cell-based qHTS assay with human liver microsomes: qHTS cell viability counter screen (AID 1963579). Note: nearly all actives have a fitted effect of over 45% in size. Note: potency is the fitted concentration of half-maximal effect. In outline: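 Metabolic activation used human liver microsomes and NADPH, both 0.5 mg/mL final, over 16 hours at 37 C on p53RE-bla cells (4,000/well). Cytotoxicity measured by CellTiter-Glo luminescence, 30 min at room temperature.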

A short description of assay [6]: p53 small molecule agonists, cell-based qHTS assay with rat liver microsomes: qHTS cell viability counter screen (AID 1963580). Note: nearly all actives have a fitted effect of over 45% in size. The method in brief: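 HCT-116 p53RE-bla, 4,000 cells/well, 5 h pre-incubation; cpd + rat liver microsomes 0.5 mg/mL + NADPH 0.5 mg/mL (final); 16 h, 37 C; CellTiter-Glo, 30 min RT; luminescence.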
(In qHTS, concentration-response curves come from the screen itself.)

The nature of assay [7]: p53 small molecule agonists, cell-based qHTS assay: qHTS cell viability counter screen (AID 1963581). Note: nearly all actives have a fitted effect of over 45% in size. The method in brief: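 p53RE-bla HCT-116 cells were exposed to compounds for 16 h at 37 C; after the beta-lactamase FRET read in the same wells, CellTiter-Glo was added and luminescence (intracellular ATP) read after 30 min at room temperature.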
Assay [8] concerns the target 5-hydroxytryptamine receptor 2A (Homo sapiens) (UniProt P28223). Description: 5-hydroxytryptamine receptor 2A (HTR2A) small molecule antagonists, cell-based qHTS assay (AID 1963586). Note: nearly all actives have a fitted effect of over 45% in size. In outline: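 Antagonist-mode intracellular calcium assay: DOI (4 nM) added after 5 min compound pre-incubation at room temperature to dye-loaded HTR2A-CHO cells. Fluorescence followed for 3 min, sampled every second.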

For assay [9] the target is unchanged. Description: 5-hydroxytryptamine receptor 2A (HTR2A) small molecule agonists, cell-based qHTS assay (AID 1963587). Note: nearly all actives have a fitted effect of over 30% in size. In outline:
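Kinetic calcium-flux fluorescence (2 min, 1 sec intervals) after compound addition in agonist mode. HTR2A-CHO cells were cultured 18 h, then dye-loaded 1 h at 37 C.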

The target of assay [10] is Muscarinic acetylcholine receptor M1 (Homo sapiens) (UniProt P11229). Description: Cholinergic receptor muscarinic 1 (CHRM1) small molecule antagonists, cell-based qHTS assay (AID 1963588). Note: nearly all actives have a fitted effect of over 40% in size. Note: potency is the fitted concentration of half-maximal effect. The method in brief:
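CHRM1-CHO calcium-flux assay, antagonist mode. Cells were seeded 18 h, dye-loaded 1 h at 37 C and given compound for 5 min at RT, then acetylcholine was added at 50nM. FDSS fluorescence was read 3 min; 15 concentrations, three runs.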

Assay [11] has the same target. Description: Cholinergic receptor muscarinic 1 (CHRM1) small molecule agonists, cell-based qHTS assay (AID 1963589). Note: nearly all actives have a fitted effect of over 35% in size. In outline: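 CHO cells stably expressing human CHRM1, seeded 18 h at 37 C/5% CO2, dye-loaded 1 h at 37 C, then given compound in agonist mode; intracellular calcium fluorescence read kinetically at 1 s intervals. Fifteen concentrations, three independent runs.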

A short description of assay [12]: cAMP Responsive Elements (CRE) small molecule agonists, cell-based qHTS assay (AID 1963590). In outline:
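CRE-bla HEK 293T cells in DMEM with 10% dialyzed FBS, NEAA, pyruvate and 25 mM HEPES were plated 18 h at 37 C/5% CO2, then exposed to compounds in DMSO for 3 h before LiveBLAzer B/G FRET substrate addition.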

Assay [13] in a line: cAMP Responsive Elements (CRE) small molecule antagonists, cell-based qHTS assay (AID 1963591; active = well fitted inhibition curve with a large enough effect in the signal ratio in the repeat runs, not every such curve was filed as active; the % refers to the signal ratio). In outline:
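CRE-bla HEK293T cells were plated 18 h at 37 °C/5% CO2, pinned with compound in DMSO, then stimulated with NKH477 at 0.25 uM final for 3 h. LiveBLAzer B/G FRET substrate was added and plates incubated 2 h at room temperature.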

Assay [14] deals with Beta-2 adrenergic receptor (Homo sapiens) (UniProt P07550). Description: Adrenergic beta2 receptor (ADRB2) small molecule antagonists, cell-based qHTS assay (AID 1963592). Note: series mostly up to about 92 µM; nearly all actives have a fitted effect of over 50% in size. In outline: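 Cells (CHO, stable ADRB2 overexpression) incubated 18-20hr at 37C; compounds added from DMSO; agonist mix (1nM isoproterenol, 100uM IBMX, 25uM Ro-20-1724) added; 0.5hr RT; d2-cAMP and anti-cAMP-cryptate added; 1hr RT; 665/615 nm read.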

The target in assay [15] is D(2) dopamine receptor (Homo sapiens) (UniProt P14416). Description: Dopamine D2 receptor (DRD2) small molecule antagonists, cell-based qHTS assay (AID 1963595; active = well fitted inhibition curve with a large enough effect in the signal ratio in the repeat runs, with a control signal flat; the % refers to the signal ratio). The method in brief: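 Stable D2 receptor HEK293 line, 24 h after seeding. Compound preincubated 10 min, then quinpirole (12 nM) with forskolin analogue NKH477 (200 nM), 30 min, room temperature. Detection by time-resolved FRET of cAMP.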

The target is the same in assay [16]. Description: Dopamine D2 receptor (DRD2) small molecule agonists, cell-based qHTS assay (AID 1963594). Note: nearly all actives have a fitted effect of over 35% in size. In outline:
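cAMP accumulation in DRD2-HEK293 cells measured by HTRF after 1 h detection; compounds added 10 min before NKH477 (200nM […]) forskolin-analogue stimulation, 30 min at room temperature, with Ro20-1724 present at 0.1 mM final.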

A short description of assay [17]: p53 small molecule agonists, cell-based qHTS assay with human liver microsomes (AID 1963577).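 Note: p53 response element beta-lactamase reporter cells with liver microsomes plus NADPH.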 The method in brief: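 With metabolic activation: human liver microsomes (0.5 mg/mL final) plus NADPH (0.5 mg/mL final) added alongside compounds to p53RE-bla cells; 16 h 37 C exposure; beta-lactamase read by LiveBLAzer fluorescence.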
A short description of assay [18]: p53 small molecule agonists, cell-based qHTS assay (AID 1963582; active = well fitted activation curve with a large enough effect in the signal ratio in the repeat runs, not every such curve was filed as active; the % refers to the signal ratio). In outline:
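p53RE-bla beta-lactamase reporter cells rested 5 h at 37 C/5% CO2, then received compounds in DMSO by pin transfer and were incubated 16 h at 37 C. LiveBLAzer B/G FRET substrate was loaded for 2 h at room temperature before fluorescence reading.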

In PubChem BioAssay (Tox21) one finds Potency data, which are given here for eight compounds.

A number with no mark means an inactive call. Inconclusive results are not listed. Calls of active or inactive are those of the source. Unless noted, calls come from the whole dose curve.

Beta-2 adrenergic receptor (Homo sapiens), sequence (P07550 whole entry, looked up): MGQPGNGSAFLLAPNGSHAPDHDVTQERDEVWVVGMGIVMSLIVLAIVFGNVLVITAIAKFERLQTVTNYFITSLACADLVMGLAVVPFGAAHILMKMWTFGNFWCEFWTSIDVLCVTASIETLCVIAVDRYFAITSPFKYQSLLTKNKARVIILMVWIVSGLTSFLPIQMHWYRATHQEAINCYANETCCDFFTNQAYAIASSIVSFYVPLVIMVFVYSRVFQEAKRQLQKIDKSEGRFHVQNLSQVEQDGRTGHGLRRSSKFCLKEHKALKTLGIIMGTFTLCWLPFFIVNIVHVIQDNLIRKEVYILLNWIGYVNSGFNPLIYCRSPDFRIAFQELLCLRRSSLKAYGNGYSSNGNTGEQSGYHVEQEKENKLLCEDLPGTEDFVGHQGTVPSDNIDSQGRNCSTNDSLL
Muscarinic acetylcholine receptor M1 (Homo sapiens), sequence (P11229 whole entry, looked up): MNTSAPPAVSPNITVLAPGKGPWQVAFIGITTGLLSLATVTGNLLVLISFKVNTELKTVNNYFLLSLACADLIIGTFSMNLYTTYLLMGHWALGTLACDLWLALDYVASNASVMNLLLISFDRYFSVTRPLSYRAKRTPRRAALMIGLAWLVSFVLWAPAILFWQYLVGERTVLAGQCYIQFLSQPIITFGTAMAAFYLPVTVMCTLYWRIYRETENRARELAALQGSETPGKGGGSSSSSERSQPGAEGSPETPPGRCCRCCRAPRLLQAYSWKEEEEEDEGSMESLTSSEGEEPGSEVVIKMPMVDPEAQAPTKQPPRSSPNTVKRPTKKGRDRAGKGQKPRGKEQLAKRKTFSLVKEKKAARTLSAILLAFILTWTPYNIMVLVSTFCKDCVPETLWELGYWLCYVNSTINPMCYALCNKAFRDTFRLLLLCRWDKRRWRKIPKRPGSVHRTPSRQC
KiSS-1 receptor (Homo sapiens), sequence (Q969F8 whole entry, looked up): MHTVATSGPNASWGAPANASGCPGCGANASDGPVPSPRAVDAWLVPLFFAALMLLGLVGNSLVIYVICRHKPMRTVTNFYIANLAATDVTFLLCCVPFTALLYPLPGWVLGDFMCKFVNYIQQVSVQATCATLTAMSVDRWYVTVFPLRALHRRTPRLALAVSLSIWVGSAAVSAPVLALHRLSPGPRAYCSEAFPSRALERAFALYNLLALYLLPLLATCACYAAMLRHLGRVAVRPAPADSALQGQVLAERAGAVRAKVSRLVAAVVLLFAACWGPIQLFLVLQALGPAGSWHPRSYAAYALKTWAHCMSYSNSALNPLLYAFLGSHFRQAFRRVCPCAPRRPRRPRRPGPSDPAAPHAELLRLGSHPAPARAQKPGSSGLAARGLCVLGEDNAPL
5-hydroxytryptamine receptor 2A (Homo sapiens), sequence (P28223 whole entry, looked up): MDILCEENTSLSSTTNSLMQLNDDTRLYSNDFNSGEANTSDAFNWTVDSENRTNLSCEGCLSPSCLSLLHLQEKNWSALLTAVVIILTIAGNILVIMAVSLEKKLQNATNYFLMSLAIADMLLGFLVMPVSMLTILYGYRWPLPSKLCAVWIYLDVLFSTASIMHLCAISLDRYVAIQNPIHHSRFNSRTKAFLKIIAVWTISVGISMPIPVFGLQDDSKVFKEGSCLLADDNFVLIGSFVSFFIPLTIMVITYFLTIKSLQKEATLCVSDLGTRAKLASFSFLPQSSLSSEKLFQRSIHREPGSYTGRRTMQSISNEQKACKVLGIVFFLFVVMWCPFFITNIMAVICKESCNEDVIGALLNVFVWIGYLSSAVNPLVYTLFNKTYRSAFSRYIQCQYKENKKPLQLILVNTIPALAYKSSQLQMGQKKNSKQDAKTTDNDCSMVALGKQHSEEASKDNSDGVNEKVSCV
Gonadotropin-releasing hormone receptor (Homo sapiens), sequence (P30968 whole entry, looked up): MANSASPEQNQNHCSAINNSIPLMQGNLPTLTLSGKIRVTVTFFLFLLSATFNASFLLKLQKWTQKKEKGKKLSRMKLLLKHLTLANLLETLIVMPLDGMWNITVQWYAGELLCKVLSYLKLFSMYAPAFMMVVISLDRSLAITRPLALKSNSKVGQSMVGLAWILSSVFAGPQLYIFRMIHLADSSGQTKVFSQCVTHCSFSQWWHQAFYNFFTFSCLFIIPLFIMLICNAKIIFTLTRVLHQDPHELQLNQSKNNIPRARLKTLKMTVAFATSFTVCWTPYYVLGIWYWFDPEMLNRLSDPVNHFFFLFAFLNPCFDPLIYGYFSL
D(2) dopamine receptor (Homo sapiens), sequence (P14416 whole entry, looked up): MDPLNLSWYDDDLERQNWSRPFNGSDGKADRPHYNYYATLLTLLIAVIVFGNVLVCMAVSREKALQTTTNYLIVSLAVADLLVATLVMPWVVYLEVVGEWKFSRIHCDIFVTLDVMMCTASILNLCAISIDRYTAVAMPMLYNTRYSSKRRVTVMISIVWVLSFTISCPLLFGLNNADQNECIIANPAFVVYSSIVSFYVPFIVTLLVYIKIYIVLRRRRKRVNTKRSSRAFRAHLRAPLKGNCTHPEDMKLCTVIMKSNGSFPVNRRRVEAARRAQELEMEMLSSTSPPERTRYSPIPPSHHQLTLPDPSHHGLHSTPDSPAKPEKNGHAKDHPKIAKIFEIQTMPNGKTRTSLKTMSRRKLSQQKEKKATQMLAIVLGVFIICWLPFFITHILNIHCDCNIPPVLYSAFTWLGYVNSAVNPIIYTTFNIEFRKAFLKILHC

As for `C=CC(=O)OCC(C)O` (stereo not drawn), the Potency entry in assay [1], in [2], in [3], in [4], in assay [5] and in [6] was “inactive” each time. Moreover, the Potency entry in [7], in assay [8], in assay [9], in assay [10], in assay [11] and in [12] was “inactive” in each case. For the same compound, the Potency result in [13], in [14] and in assay [15] was “inactive” in each case.
`N#CC(O)c1ccccc1` (stereo not drawn): the Potency result in assay [1], in assay [2], in [3], in assay [4], in assay [5] and in [6] was “inactive” each time. Moreover, the Potency entry in assay [9], in [10], in assay [11], in [12], in assay [13] and in [14] was “inactive” each time. In [16], the Potency result was “inactive”.
Consider `C#CCC1=C(C)C(OC(=O)C2C(C=C(C)C)C2(C)C)CC1=O` (stereo not drawn), for which the Potency entry in assay [1], in [2], in assay [3], in assay [4], in assay [5] and in assay [6] was “inactive” each time. The Potency entry in assay [7], in assay [8], in assay [9], in [14] and in assay [16] was “inactive” throughout. For the same compound, the Potency in assay [10] was 11.8 µM (active).
As to `CC(=O)[O-].CC(=O)[O-].CC(=O)[O-].[Cr+3]`, the Potency result in [1], in assay [2], in assay [3], in assay [4], in assay [5] and in assay [7] was “inactive” in each case. Moreover, the Potency entry in [8], in assay [9], in assay [10], in [11], in assay [13] and in assay [14] was “inactive” in each case. For the same compound, the Potency result in [16] and in assay [15] was “inactive” in each case.
As for `COP(=S)(OC)Oc1cc(Cl)c(Br)cc1Cl`, the Potency entry in [1], in assay [2], in assay [3], in assay [4], in [6] and in [7] was “inactive” each time. In addition, the Potency entry in assay [8], in [9], in assay [10], in assay [11], in assay [13] and in assay [14] was “inactive” throughout. The Potency result in assay [16] and in [15] was “inactive” each time. The Potency in assay [5] is 45.8 µM (active).
Take `CCNC(=O)NC(=O)/C(C#N)=N/OC`: the Potency result in [1], in assay [2], in assay [3], in [4], in assay [6] and in [7] was “inactive” each time. The Potency result in assay [9], in [10], in [11], in [13], in assay [14] and in assay [16] was “inactive” each time. The Potency entry in [15] is “inactive”.
For `CC(=O)NNc1ccccc1`, the Potency entry in assay [1], in assay [2], in [3], in assay [4], in assay [5] and in assay [6] was “inactive” throughout. The Potency result in assay [7], in [8], in assay [9], in assay [10], in [11] and in [13] was “inactive” in each case. For the same compound, the Potency result in assay [16] and in [15] was “inactive” each time.
Consider `CCS(=O)(=O)c1cccnc1S(=O)(=O)NC(=O)Nc1nc(OC)cc(OC)n1`, for which the Potency result in assay [1], in assay [2], in [3], in [17], in assay [5] and in [6] was “inactive” in each case. Also, the Potency result in [7], in assay [18], in [8], in assay [9], in [10] and in assay [11] was “inactive” each time. Also, the Potency entry in assay [12], in assay [13], in assay [14], in assay [16] and in [15] was “inactive” in each case.
